“And” between values parts separate entries of the source, which are not always exact repeats. Identical values can stand only once. This is part of a sample that, as a whole, favours compounds with a hit. Of some 79,000 tested, about 15% had one in any assay. Unmarked numbers belong to inactive results. The source made the active and inactive calls. No stated cut-off is given here; in the data, active means growth inhibition above about 70%; inactive means the rest.

A short description of the first assay: NCI Yeast Anticancer Drug Screen. Data for the cln2 rad14 strain (AID 165).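 Further: 0% = growth equal to vehicle treated cultures.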 The conditions noted are these: S. cerevisiae cln2 rad14 strain, at 50.0 µM, active compounds read high. The method, boiled down:
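Yeast strain cln2 rad14, bearing defects in cell cycle control and DNA repair, serves as the test system; values reflect growth inhibition compared with vehicle.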
Take `C=CCN1CCC23c4c5ccc(O)c4OC2C(=NN=C2CCC4(O)C6Cc7ccc(O)c8c7C4(CCN6CC=C)C2O8)CCC3(O)C1C5` (configuration not stated): the growth inhibition is 27.4%.

Regarding `Cc1cc(Cl)ccc1N`, the growth inhibition was 12.2%.

As for `COc1ccc(C(N)Cc2cc(OC)c(OC)c(OC)c2)cc1` (configuration not stated), the growth inhibition was -10.5%.

Turning to `O=C(Nc1ccc(Cl)cc1C(=O)c1ccccc1)c1ccc(Cl)cc1`, the growth inhibition was -2%.

With `[Ni+2].[O-]c1ccc(Cl)cc1C=NCc1ccccn1.[O-]c1ccc(Cl)cc1C=NCc1ccccn1`, the growth inhibition is 86.9% (active).

Take `CCCCOCN(COCCCC)C(C)Cc1ccccc1` (configuration not stated): the growth inhibition is 11.1%.

In the case of `[C-]#[O+].[C-]#[O+].[C-]#[O+].[Ni].c1ccc([PH+](CC[PH+](c2ccccc2)c2ccccc2)CC[PH+](c2ccccc2)c2ccccc2)cc1`, the growth inhibition is 32.8%.

With `O=C([O-])C(F)(F)C(F)(F)F.[C-]#[O+].[C-]#[O+].[C-]#[O+].[C-]#[O+].[C-]#[O+].[Mn]`, the growth inhibition is 0%.

In the case of `CC1CCC(OC(=O)CCl)CC1` (configuration not stated), the growth inhibition was 7.45%.

With `CCCCNCCc1cccnc1`, the growth inhibition is 23.7%.

With `COc1cccc(C=C(C#N)C#N)c1OC`, the growth inhibition is 5.05%.

With `Cc1ccc(O)c(Cl)c1`, the growth inhibition is -11.7%.

Consider `O=CNc1ccc(Cl)cc1C(=O)c1ccccc1`, for which the growth inhibition is 28.8%.

On to `CC1(C)OCC(C2NC2C2COC(C)(C)O2)O1` (configuration not stated), for which the growth inhibition is -40.4%.

A further assay is described as follows: NCI Yeast Anticancer Drug Screen. Data for the bub3 strain (AID 167). The conditions noted are these: S. cerevisiae bub3 mutant strain, at 50.0 µM, active compounds read high. The method, boiled down: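 Inhibition values come from growth of compound-treated mutant yeast normalised to vehicle-treated controls.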
Turning to `N.N.N.N.O=C([O-])C(=O)O.O=C([O-])C(=O)[O-].[Co+3]`, the growth inhibition was 11.9%.

For `O=C1NC(=O)C(CC(C(=O)C(=O)Nc2ccccc2Cl)C(=O)c2ccc3ccccc3c2)C(=O)N1` (configuration not stated), the growth inhibition is 2.4%.

Consider `CSCCC([NH-])C(=O)O.CSCCC([NH-])C(=O)O.[Cu+2]` (configuration not stated), for which the growth inhibition was -13.1%.

On to `CC(C)=NNC1=NC(CC(C)C)P(=O)(NCCCCNP2(=O)SC(NN=C(C)C)=NC2CC(C)C)S1` (configuration not stated), for which the growth inhibition is -11.3%.

Consider `CCCCOS(C)(=O)=O`, for which the growth inhibition is 21.4%.

As for `CN(C)NP(c1ccccc1)c1ccccc1`, the growth inhibition was -18.2%.

With `NC(CO)Cc1ccccc1` (configuration not stated), the growth inhibition is 13.9% and 14.8%.

On to `O=C(CN1CCCCC1)c1ccc(Br)cc1`, for which the growth inhibition is -12.4%.

For the compound `COc1ccc(N=NC(=O)NC(CC(C)C)C(=O)NCC(=O)O)cc1` (configuration not stated), the growth inhibition was 5.35%.

`COc1cc(C(=O)O)cc(OC)c1OC`: the growth inhibition is 2.05%.

Consider `CCCCC[N+]1=Cc2cc(O)c(O)cc2CC1`, for which the growth inhibition is -12.4%.

Take `O=C(O)C(=O)Cc1ccc2c(c1)OCO2`: the growth inhibition is -20.2%.

On to `O=C1NCCCCC1Cl` (configuration not stated), for which the growth inhibition is 8.8%.

Regarding `COC(=O)N/N=C(\C)C(CN(C)C)C(c1ccccc1)c1c(O)c2ccccc2oc1=O` (configuration not stated), the growth inhibition is 49.4%.

On to `Fc1ccc(C(Cl)(Cl)Cl)cc1`, for which the growth inhibition is -17.1%.

Turning to `C=C[CH2][Sn]([CH3])([CH3])[CH2]C=C`, the growth inhibition was -12.6%.

Consider `CC(O)C[As](=O)(O)c1ccccc1Cl` (configuration not stated), for which the growth inhibition is 14.4%.

With `NCCCP(c1ccccc1)c1ccccc1`, the growth inhibition was -1.7%.

`O=C(O)c1cc[c]([Hg][S]c2ncnc3nc[nH]c23)cc1`: the growth inhibition was 97.5% (active).

With `Cc1ccc(C(C)(C)C)c(OP(=S)(S)Oc2cc(C)ccc2C(C)(C)C)c1.[Pb]`, the growth inhibition was -13.7%.

For `CCOS(=O)(=O)OCC`, the growth inhibition is -10.8%.

For the compound `CCOC(=O)C(C)(C)C(OP(=S)(OCC)OCC)=C(C)C`, the growth inhibition is 18%.

As to `CCCO[As](=O)(OCCC)OCCC`, the growth inhibition is 24.1%.

Consider `O=C(c1ccccc1)C1C(c2ccccc2)N1Cc1ccccc1` (configuration not stated), for which the growth inhibition is 9.65%.

Turning to `C1CSCCO1.[Cu+2].[O-][Cl+3]([O-])([O-])O`, the growth inhibition was -37%.

On to `COc1ccc2[nH]cc(CN(C)C)c2c1`, for which the growth inhibition was -6.35%.

Regarding `C=CCN1CCC23c4c5ccc(O)c4OC2C(=NN=C2CCC4(O)C6Cc7ccc(O)c8c7C4(CCN6CC=C)C2O8)CCC3(O)C1C5` (configuration not stated), the growth inhibition is 2.1%.

Regarding `Cc1cc(Cl)ccc1N`, the growth inhibition is 24.4%.

Turning to `COc1ccc(C(N)Cc2cc(OC)c(OC)c(OC)c2)cc1` (configuration not stated), the growth inhibition was 7.8%.

With `O=C(Nc1ccc(Cl)cc1C(=O)c1ccccc1)c1ccc(Cl)cc1`, the growth inhibition was 25.9%.

With `[Ni+2].[O-]c1ccc(Cl)cc1C=NCc1ccccn1.[O-]c1ccc(Cl)cc1C=NCc1ccccn1`, the growth inhibition was 96.5% (active).

Take `CCCCOCN(COCCCC)C(C)Cc1ccccc1` (configuration not stated): the growth inhibition is -2.25%.

Regarding `[C-]#[O+].[C-]#[O+].[C-]#[O+].[Ni].c1ccc([PH+](CC[PH+](c2ccccc2)c2ccccc2)CC[PH+](c2ccccc2)c2ccccc2)cc1`, the growth inhibition is 42.6%.

Source of the values: PubChem BioAssay (NCI).
